GALR2 ag: GALR2 receptor agonists, primary screen, cell-based | Galanin receptor type 2 (Homo sapiens), O43603 | GALR2-expressing cells, agonist activation read-out | activation, % (no concentration beside the values) | hit rate 0.48% among 140,000; in the data active means activation above about 5%, passing the limit was not always enough;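 further: 0% = vehicle buffer wells and 100% = reference agonist at full effect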
Target sequence (O43603 whole entry, looked up): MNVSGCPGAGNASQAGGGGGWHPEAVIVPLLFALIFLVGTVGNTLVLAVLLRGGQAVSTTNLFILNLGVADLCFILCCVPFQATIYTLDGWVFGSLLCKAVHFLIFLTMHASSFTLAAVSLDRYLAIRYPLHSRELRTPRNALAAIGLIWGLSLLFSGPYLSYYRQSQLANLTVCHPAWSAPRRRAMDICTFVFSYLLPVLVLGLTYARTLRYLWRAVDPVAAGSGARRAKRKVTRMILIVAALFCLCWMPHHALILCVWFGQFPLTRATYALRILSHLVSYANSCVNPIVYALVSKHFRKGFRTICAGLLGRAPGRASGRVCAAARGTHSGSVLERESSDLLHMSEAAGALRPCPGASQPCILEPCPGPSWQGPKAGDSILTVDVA
GALR2 blocker: GALR2 antagonists in receptor-expressing cells, primary screen | antagonist mode | inhibition, % at 4 µM | hit rate 0.39% among 140,000;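 further: cells stimulated with galanin 1-16 at roughly its EC80; 0% = agonist challenge control and 100% = basal control without agonist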
PLAP activator: PLAP enzyme activators, biochemical, luminescence, HTS | Alkaline phosphatase, placental type (Homo sapiens), P05187 | purified PLAP enzyme, luminescent substrate read-out; stronger effect = higher value | activation fold at 20 µM | hit rate 1.2% among 96,000; in the data active means activation fold above about 2
S1P2 ag: S1P2 receptor agonists, primary screen, cell-based; Sphingosine 1-phosphate receptor 2 (Homo sapiens), O95136; S1P2-expressing cell line, agonist reporter read-out; activation, % at 4.5 µM; hit rate 0.46% among 97,000; in the data active means activation above about 16%;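 further: 0% = vehicle low control and 100% = maximal reference agonist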
S1P2 blocker: human S1P2 receptor antagonists, primary screen, cell-based | hit rate 0.21% among 97,000 | cell-based S1P2 antagonist assay, inhibition at 5 uM | AID 736, 2007 | inhibition, % at 5 µM | Sphingosine 1-phosphate receptor 2 (Homo sapiens), O95136; in the data active means inhibition above about 45%;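 further: CRE beta-lactamase reporter cells expressing human S1P2 stimulated with S1P; 0% = agonist at EC80 alone and 100% = agonist plus reference antagonist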
GALR2 blk conf: GALR2 antagonists, retest of hits, confirmation, cell-based | inhibition, % at 4 µM | GALR2-expressing cells, antagonist mode, inhibition | shares compounds with GALR2 blocker | AID 866, 2007 | hit rate 60% among 480;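 further: cells stimulated with galanin at about its EC80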
BLA inhib ctr: inhibitors of NFAT-driven beta-lactamase reporter, confirmation, counter-screen for GALR2 antagonist project, CHO NFAT-bla cells, FRET readout | thapsigargin-stimulated | shares compounds with GALR2 blocker | inhibition, % at 4.2 µM | hit rate 36% among 480;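 active means inhibition above the mean inhibition across tested compounds plus 3 SD, cut at about 27% in these data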;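 further: 0% = 500 nM thapsigargin stimulated wells and 100% = unstimulated BSA only wells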
An asterisk follows results filed as active; / = no result shown. Most compounds without a hit are left out; they make up all but 2% or so of the library. Unless noted, no stated cut-off is given here; in the data, active means inhibition above about 27%; inactive means the rest.

SMILES	GALR2 ag	GALR2 blocker	PLAP activator	S1P2 ag	S1P2 blocker	GALR2 blk conf	BLA inhib ctr
O=C(c1cc(C2CC2)nc2ccccc12)N1N=C(C(F)F)CC1(O)C(F)F (configuration not stated)	-4	5	/	-2	-2	/	/
CCCCNC(=O)COC(=O)c1c2c(nc3ccccc13)/C(=C/c1cccs1)CC2	8.0*	27*	/	/	/	41*	51*
CCC(C)(C)NC(=O)C(c1ccco1)N(C(=O)c1csnn1)c1cccc(F)c1 (configuration not stated)	-2	4	1	-8	1	/	/
Cc1ccc(-n2c(Cl)c(Cl)nc(Cl)c2=O)cc1	2	81*	/	/	/	92*	99*
Cc1nc2ccccn2c1C(=O)NN=C1C2CC3CC(C2)CC1C3	-1	2	/	/	/	/	/
COc1ccc(C(=O)N2CCN=C2SCc2cccnc2)cc1OC	-1	1	1.3	0	11	/	/
CS(=O)(=O)N(CCc1ccccc1)CC(=O)NCc1cccnc1	-3	15	0.9	-11	-3	/	/
FC(F)(F)c1cc(C(F)(F)F)c2ccc(N3CCN(c4ccc(Cl)cc4)CC3)nc2n1	-2	12	0.9	-1	-11	/	/
CNc1nc2cc([N+](=O)[O-])c([N+](=O)[O-])cc2nc1NC	-2	54*	/	/	/	65*	10
COc1ccc(COc2cc(-c3cccc(OC)c3)nc3ccc(NC(=O)c4ccc(N(C)C)cc4)cc23)cc1	-3	27*	/	/	/	16	10
COCCCN(C(=O)c1ccco1)c1nc(-c2cc(OC)ccc2OC)cs1	-1	85*	0.9	-2	-3	5	12
Cc1cc2n(n1)C(c1cccs1)Nc1ccccc1-2 (configuration not stated)	0	11	0.8	-5	-11	/	/
CCC1C/C(=C\c2cccnc2)C(=O)/C(=C/c2cccnc2)C1 (configuration not stated)	-3	36*	/	/	/	46*	21
CC1=NNC(=O)/C1=C\c1cn(-c2ccccc2)nc1-c1cccs1	-1	31*	/	/	/	-2	22
O=C1c2ccccc2C(=O)N1CCc1csc(-c2cccc(F)c2)n1	1	-29	0.9	-3	-27	/	/
COc1cc(CSc2nnnn2-c2ccc(C)cc2)cc(OC)c1OC	-1	43*	1.4	/	/	41*	14
Cn1nc(CC(=O)Nc2ccc3c(c2)OCCO3)c2ccccc2c1=O	-1	36*	0.8	/	/	42*	17
Fc1ccc(-c2ccnc(=S)[nH]2)cc1	-1	4	1.1	-1	-7	/	/
O=[N+]([O-])c1ccc(-c2cc(-c3ccncc3)nc3ccc4ccccc4c23)cc1	-2	-16	0.9	-4	15	/	/
CC(C)(C)C(=O)/C(=C\c1ccc([N+](=O)[O-])cc1)n1cncn1	1	56*	/	-9	66*	73*	57*
O=[N+]([O-])c1ccc(NCCCNS(=O)(=O)c2ccc(Cl)cc2)c(Cl)c1	-1	-4	0.7	-6	10	/	/
COc1ccc(C2CC(c3cccs3)=NN2C(=O)c2ccc(Br)o2)cc1 (configuration not stated)	1	-4	/	/	/	/	/
Cc1cc(C(F)(F)F)nn1Cc1n[nH]c(=S)n1-c1ccc(F)cc1	-1	63*	/	/	/	4	5
